This passage reports mean cell size results from the supplement of paper PMC4709259.

SMILES strings stand for the structures. Counter-ions that a name gives are not always drawn. ± gives the standard deviation.

This test deals with Jurkat. Briefly: mean cell size (FSC-A) relative to DMSO control (fraction of control); higher = larger cells. The settings on record: 48 h. The method, boiled down:
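Jurkat cells at 600 cells/µl were incubated for 1 h and then treated for 48h with the Enzo Screen-Well FDA Approved Drug Library v2.0 at 25µM, with DMSO at 0.9% (v/v) final. Compounds that reduced counts below 20% of controls were retested in 10-fold dilutions down to 25nM. Cell count and mean cell size, taken as forward scatter area, were measured by flow cytometry relative to solvent-only controls. Each plate carried 6-12 controls, and values are means of 3 biological replicates.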
Compound `NCCNCCNCCN` [Trientine Dihydrochloride] (concentration: 25 µM) registered a mean cell size of 0.949 ± 0.04.

Turning to `CC(CCc1ccccc1)NCC(O)c1ccc(O)c(C(N)=O)c1` (stereo not given) [Labetalol·HCl] (concentration: 25 µM), the mean cell size stood at 0.928 ± 0.049. Compound `CCCCc1ncc(/C=C(\Cc2cccs2)C(=O)O)n1Cc1ccc(C(=O)O)cc1` [Eprosartan Mesylate] (concentration: 25 µM) returned a mean cell size of 1.01 ± 0.06.

In the case of `CCc1c2c(nc3ccc(OC(=O)N4CCC(N5CCCCC5)CC4)cc13)-c1cc3c(c(=O)n1C2)COC(=O)[C@]3(O)CC` [Irinotecan·HCl] (concentration: 250 nM), the mean cell size amounted to 1.05 ± 0.038. The same measure for `CC(=O)OCC(=O)[C@@]12OC3(CCCC3)O[C@@H]1C[C@H]1[C@@H]3CCC4=CC(=O)C=C[C@]4(C)[C@@]3(F)[C@@H](O)C[C@@]12C` [Amcinonide] (concentration: 25 µM): 0.994 ± 0.064; for `CC(=O)N[C@@H](CS)C(=O)O` [Acetylcysteine] (concentration: 25 µM): 1.02 ± 0.059; for `NS(=O)(=O)c1cc(C(=O)O)c(NCc2ccco2)cc1Cl` [Furosemide] (concentration: 25 µM): 0.932 ± 0.034.

Compound `CCCCc1nc(Cl)c(CO)n1Cc1ccc(-c2ccccc2-c2nnn[nH]2)cc1` [Losartan Potassium] (concentration: 25 µM) came in with a mean cell size of 0.922 ± 0.041. Regarding `NC(=O)N1c2ccccc2C=Cc2ccccc21` [Carbamazepine] (concentration: 25 µM), the mean cell size amounted to 0.955 ± 0.044. Under `CCCCNC(=O)NS(=O)(=O)c1ccc(C)cc1` [Tolbutamide] (concentration: 25 µM) stands 0.976 ± 0.032.
